Reference: PubChem BioAssay

Assay: MM1S cell viability effects, profiling panel, calcein-AM fluorescence, 48 h, basal (AID 1165);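 note: viability of MM1S multiple myeloma cells under basal unstimulated conditions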
Conditions: higher = more signal
Note: test concentration not given here.

| Structure (SMILES) | z-score |
| --- | --- |
| COC(=O)C(CC#Cc1ccc2c(c1)[C@]1(C(=O)N2)[C@H](C(=O)N2CCCCCCC2)[C@H]2C(=O)O[C@H](c3ccccc3)[C@H](c3ccccc3)N2[C@@H]1c1ccc(OCCO)cc1)C(=O)OC | -0.236 |
| O=C1NC(=O)C2C1C=CC(C(O)C1CCCCC1)N2Nc1ccccn1 (stereo not given) | -0.0776 |
| CN1C(=O)C2C=CC(C(O)c3ccc(I)cc3)N(N(c3ccccc3)c3ccccc3)C2C1=O (stereo not given) | -0.0182 |
| COC(=O)[C@]1(Cc2ccccc2N=[N+]=[N-])N=C(c2ccc(OCCCO)cc2)O[C@@H]1c1ccccc1CN=[N+]=[N-] | -3.59 |
| COC(=O)[C@@]1(Cc2ccc(F)cc2)[C@H]2c3cc(C(=O)N(C)C)n(Cc4ccc(C(F)(F)F)nc4)c3C[C@H]2CN1C(=O)c1ccccc1 | -0.201 |
| C=C(CCCC)/C(=C/C[C@@H](OC(C)=O)c1ccc(OCCO)cc1)c1cc(C(=O)OC)ccc1OC | -3.33 |
| COc1ccc([Si](C)(C)[C@@H]2[C@@H](CC(=O)N3Cc4ccccc4C[C@H]3CO)O[C@]3(C(=O)N(Cc4ccc(I)cc4)c4ccccc43)[C@H]2C)cc1 | -1.98 |
| C=CCNC(=O)[C@@H]1[C@H]2C(=O)O[C@H](c3ccccc3)[C@H](c3ccccc3)N2[C@H](c2ccc(O)cc2)[C@@]12C(=O)Nc1ccc(C#CC3=CCCCC3)cc12 | -3.35 |
| COCCOC(=O)N1C(=O)[C@@]2(c3cc(C#CCCO)ccc31)[C@H](C(=O)N1CCN(c3ncccn3)CC1)[C@H]1C(=O)O[C@H](c3ccccc3)[C@H](c3ccccc3)N1[C@@H]2c1ccc(OCCO)cc1 | -1.07 |
| O=C1N(Cc2ccccc2)Cc2ccccc2C[C@@]12COC(c1ccc(OCCCO)cc1)=N2 | -3.63 |
| [N-]=[N+]=NCc1ccccc1[C@H]1OC(c2ccc(OCCCO)cc2)=N[C@@]1(Cc1ccccc1N=[N+]=[N-])C(=O)N1CCOCC1 | -2.69 |
| CO[C@H]1O[C@H](CO)[C@@H](OC(=O)Nc2cccc(F)c2)[C@H](OC(=O)Nc2ccc3c(c2)OCO3)[C@@H]1OC(=O)Nc1ccc2c(c1)OCO2 | -1.49 |
| [N-]=[N+]=Nc1ccccc1C[C@@]1(C(=O)NCc2ccccc2)N=C(c2ccc(OCCCO)cc2)O[C@@H]1c1ccccc1 | -2.51 |
| C=C[C@H](C)[C@@H](OC(=O)Nc1ccc(SC)cc1)c1ccc(OCCO)cc1 | -1.69 |
| COc1ccc(C#Cc2ccc3c(c2)[C@]2(C(=O)N3)[C@H](c3ccccc3OCCO)N3[C@H](c4ccccc4)[C@H](c4ccccc4)OC(=O)[C@H]3[C@@H]2C(=O)NC[C@H](O)c2ccccc2)cc1 | -2.85 |

Assay: basal RPMI8226 viability, no added stimulus, profiling panel, cell-based, calcein-AM fluorescence, 48 h, PK04 Diversity Set (AID 1166);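 note: cells grown under basal conditions without added stimulus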
Conditions: RPMI8226 myeloma viability, higher = more signal

| Structure (SMILES) | z-score |
| --- | --- |
| COCCOC(=O)N1C(=O)[C@@]2(c3cc(C#CCC(C(=O)OC)C(=O)OC)ccc31)[C@H](c1ccc(O)cc1)N1[C@H](c3ccccc3)[C@H](c3ccccc3)OC(=O)[C@H]1[C@@H]2C(=O)N1CCc2cc(OC)c(OC)cc2C1 | -3.34 |
| C[C@]1(C(=O)O)c2ccccc2C(=O)N(Cc2cc(C(F)(F)F)cc(C(F)(F)F)c2)[C@H]1c1ccc(CO)cc1 | -0.329 |
| O=C(N1CCOCC1)[C@]1(CCS(=O)(=O)c2ccccc2)N=C(c2ccc(OCCCO)cc2)O[C@@H]1c1ccccc1 | -0.0091 |
| CC1(C)OB(/C=C\CC(OC(=O)c2ccncc2)c2ccccc2)OC1(C)C (stereo not given) | -1.45 |
| COC(=O)[C@]1(Cc2ccccc2CN=[N+]=[N-])N=C(c2ccc(OCCCO)cc2)O[C@@H]1c1ccccc1N=[N+]=[N-] | -4 |
| CC(C)(C)OC(=O)CC[C@@]1(C(=O)N2CCOCC2)N=C(c2ccc(OCCCO)cc2)O[C@@H]1c1ccccc1CN=[N+]=[N-] | -1.58 |
| COC(=O)[C@@]1(Cc2ccccc2)[C@H]2c3cc(C(=O)N(C)C)n(Cc4ccc(Cl)c(C(F)(F)F)c4)c3C[C@H]2CN1C(=O)c1ccccc1 | -4.44 |
| CN1C(=O)C2C(C1=O)C1C=C(CCCO)C2C(C2CC2)N1C (stereo not given) | 0.929 |
| CO[C@H]1O[C@H](CO)[C@@H](OC(=O)CCc2ccccc2)[C@@H]2OC(=O)[C@@H](Cc3ccc4ccccc4c3)C/C=C/C[C@H](Cc3ccc4ccccc4c3)C(=O)O[C@@H]12 | 0.0085 |
| C=C(C(=O)CC[C@@H](OC(=O)c1ccccc1-c1ccccc1C(=O)O)c1ccc(OCCO)cc1)C(C)C | -2.98 |
| [N-]=[N+]=NCc1ccccc1[C@H]1OC(c2ccc(OCCCO)cc2)=N[C@@]1(Cc1ccccc1N=[N+]=[N-])C(=O)O | -0.984 |
| C=CCN1C(=O)[C@]2(O[C@H](CCO)[C@@H]([Si](C)(C)c3ccc(OC)cc3)[C@@H]2C)c2cc(N3C(=O)c4ccccc4Oc4ccccc43)ccc21 | -4.35 |
| CCOC(=O)C[C@H]1[C@H](OC(=O)c2ccc(-c3ccccc3)cc2)[C@@H](NC(=O)C2CCCCC2)c2cc(OCCCO)ccc2N1C(=O)Cc1ccc(OC)cc1 | -0.938 |
| C=CCNC(=O)[C@@H]1[C@H]2C(=O)O[C@H](c3ccccc3)[C@H](c3ccccc3)N2[C@H](c2ccc(OCCO)cc2)[C@@]12C(=O)Nc1ccc(C#CCNC(N)=O)cc12 | 0.155 |
| CC(C)Cc1ccc(CN2CC[C@@H](NC(=O)c3ccccc3)C2)cc1 | -2.77 |
| CC(=O)NCCCC[C@@H]1NC(=O)[C@H]2C[C@@H](C(=O)NCCCCCN)[C@@H](c3ccc(O)cc3)N2C1=O | -0.556 |
| CCCNC(=O)[C@@]1(Sc2ccc(C)cc2)CC(=O)N(Cc2cc(C(F)(F)F)cc(C(F)(F)F)c2)[C@@H]1c1ccc(CO)cc1 | -0.312 |
| Cc1ccc(S[C@]2(C(=O)NCc3ccccc3)CC(=O)N(Cc3ccccc3C(F)(F)F)[C@@H]2c2ccc(CO)cc2I)cc1 | -2.16 |

| Structure (SMILES) | z-score |
| --- | --- |
| CCc1cccc(NC(=O)O[C@H]2[C@H](OC(=O)Nc3ccccc3-c3ccccc3)[C@H](OC(=O)Nc3ccccc3-c3ccccc3)[C@@H](OC)O[C@@H]2CO)c1 | -0.201 |
| Cc1ccc(S[C@]2(C(=O)NCC(C)C)CC(=O)N(C(C)C)[C@@H]2c2ccc(CO)cc2I)cc1 | -2.03 |
| COC(=O)C(CC#Cc1ccc2c(c1)[C@]1(C(=O)N2)[C@H](C(=O)N2CCCCCCC2)[C@H]2C(=O)O[C@H](c3ccccc3)[C@H](c3ccccc3)N2[C@@H]1c1ccc(OCCO)cc1)C(=O)OC | 0.164 |
| O=C1NC(=O)C2C1C=CC(C(O)C1CCCCC1)N2Nc1ccccn1 (stereo not given) | -0.76 |
| CN1C(=O)C2C=CC(C(O)c3ccc(I)cc3)N(N(c3ccccc3)c3ccccc3)C2C1=O (stereo not given) | -0.726 |
| COC(=O)[C@]1(Cc2ccccc2N=[N+]=[N-])N=C(c2ccc(OCCCO)cc2)O[C@@H]1c1ccccc1CN=[N+]=[N-] | -3.98 |
| COC(=O)[C@@]1(Cc2ccc(F)cc2)[C@H]2c3cc(C(=O)N(C)C)n(Cc4ccc(C(F)(F)F)nc4)c3C[C@H]2CN1C(=O)c1ccccc1 | -1.36 |
| C=C(CCCC)/C(=C/C[C@@H](OC(C)=O)c1ccc(OCCO)cc1)c1cc(C(=O)OC)ccc1OC | -3.24 |
| COc1ccc([Si](C)(C)[C@@H]2[C@@H](CC(=O)N3Cc4ccccc4C[C@H]3CO)O[C@]3(C(=O)N(Cc4ccc(I)cc4)c4ccccc43)[C@H]2C)cc1 | -0.588 |
| C=CCNC(=O)[C@@H]1[C@H]2C(=O)O[C@H](c3ccccc3)[C@H](c3ccccc3)N2[C@H](c2ccc(O)cc2)[C@@]12C(=O)Nc1ccc(C#CC3=CCCCC3)cc12 | -4.57 |
| COCCOC(=O)N1C(=O)[C@@]2(c3cc(C#CCCO)ccc31)[C@H](C(=O)N1CCN(c3ncccn3)CC1)[C@H]1C(=O)O[C@H](c3ccccc3)[C@H](c3ccccc3)N1[C@@H]2c1ccc(OCCO)cc1 | 0.863 |
| O=C1N(Cc2ccccc2)Cc2ccccc2C[C@@]12COC(c1ccc(OCCCO)cc1)=N2 | -4.39 |
| [N-]=[N+]=NCc1ccccc1[C@H]1OC(c2ccc(OCCCO)cc2)=N[C@@]1(Cc1ccccc1N=[N+]=[N-])C(=O)N1CCOCC1 | -3.44 |
| CO[C@H]1O[C@H](CO)[C@@H](OC(=O)Nc2cccc(F)c2)[C@H](OC(=O)Nc2ccc3c(c2)OCO3)[C@@H]1OC(=O)Nc1ccc2c(c1)OCO2 | -1.74 |
| [N-]=[N+]=Nc1ccccc1C[C@@]1(C(=O)NCc2ccccc2)N=C(c2ccc(OCCCO)cc2)O[C@@H]1c1ccccc1 | -3.76 |
| C=C[C@H](C)[C@@H](OC(=O)Nc1ccc(SC)cc1)c1ccc(OCCO)cc1 | -1.81 |
| COc1ccc(C#Cc2ccc3c(c2)[C@]2(C(=O)N3)[C@H](c3ccccc3OCCO)N3[C@H](c4ccccc4)[C@H](c4ccccc4)OC(=O)[C@H]3[C@@H]2C(=O)NC[C@H](O)c2ccccc2)cc1 | -4.12 |
